# Sampled rows, rich in hits. Any-hit rate of the full collection: about 17%.
# TDP1 cell CPT = growth inhibition of DT40 Tdp1-/-;hTDP1 cells with camptothecin (screen for TDP1 inhibitors); chicken DT40 Tdp1-/-;hTDP1 cells + 20 nM CPT, ATP luminescence, 48 h; Potency, µM (series often up to 46.2 µM), actives largely listed as inhibitors; 12% of 420,000 active; further: nearly all actives have a fitted effect of over 55% in size
#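 Cell growth measured by CellTiter-Glo luminescence after a minimum 48 h, 37 C compound exposure with 20 nM CPT in Tdp1-knockout DT40 cells stably expressing hTDP1, seeded 400/well; qHTS titration format.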
# S2 tox = viability counter-screen for ATXN expression inhibitors; S2 cells (HEK-293 line with an ATXN2-luciferase reporter) viability, CellTiter-Fluor protease fluorescence, 24 h; Potency, µM (series often up to 56.7 µM), actives largely listed as cytotoxic; 0.49% of 400,000 active; AID 651635; further: nearly all actives have a fitted effect of over 40% in size
# ATXN2 expr inh = inhibitors of ATXN2 expression; HEK-293 ATXN2-luciferase reporter, luminescence, 24 h; Potency, µM (series often up to 57 µM), usual class: inhibitors; 0.72% of 360,000 active; further: nearly all actives have a fitted effect of over 55% in size
#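 ATXN2-luciferase reporter cells (luciferase flanked by upstream and downstream ATXN2 gene portions) were treated 24 h at 37 °C with compounds at up to 57 uM. SteadyGlo luminescence gave expression; GF-AFC fluorescence gave viability.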
# TGFb inhibitor = TGF-b pathway inhibition; HepG2 CAGA-GFP TGF-b/SMAD3 reporter, GFP fluorescence, 18 h; TGF-beta stimulated, 500 pg/mL final; Potency, µM (titrated, usually from 46.1 µM), usual class: inhibitors; 1.2% of 410,000 active; further: nearly all actives have a fitted effect of over 65% in size
#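 HEPG2 CAGA-GFP reporter cells (1000/well, DMEM with 1% FBS) received compounds, then recombinant TGF-beta at 500 pg/mL final for 18 hours at 37 degrees C. Per-cell GFP summed per well was normalised to unstimulated and stimulated DMSO controls before curve fitting.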
# DT40 TDP1 no CPT = qHTS for Inhibitors of human tyrosyl-DNA phosphodiesterase 1 (TDP1): qHTS in cells in absence of CPT; DT40 Tdp1-/- hTDP1 cells, no CPT, ATP luminescence, 48 h; Potency, µM (series often up to 46.2 µM), most hits filed as inhibitors; 15% of 420,000 active; AID 686978, 2013; further: nearly all actives have a fitted effect of over 55% in size
#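 DT40 Tdp1-/-;hTDP1 cells, no CPT (DMSO vehicle only), 400 cells/well; compounds pin-transferred; ≥48 hr, 37 °C; CellTiter-Glo 30 min RT dark, luminescence read.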
# HepG2 tox = counter-screen for TGF-b inhibitors: cytotoxicity in HepG2 cells; 0.76% of 410,000 active; HepG2 CAGA-GFP viability, ATP luminescence, 18 h; Potency, µM (doses to about 46.1 µM), most hits filed as cytotoxic
#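 HepG2 CAGA-GFP cells (1000/well, DMEM with 1% FBS) received compound, then TGF-beta at 500 pg/mL final, and were incubated 18 hours at 37 degrees C. Viability was read by CellTiter-Glo luminescence. Media-only wells were set as complete cell-killing and DMSO as no toxicity.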
# Numbers stand for hits; n = inactive; u = inconclusive; x = not tested or not shown. The call rests on the fitted dose curve; in most records, active means well fitted curve in the direction sought with a large enough effect; inconclusive means small, poorly fitted or top-dose-only effect, or another doubt; inactive means no such curve, though single readings can be large; an effect the other way counts as inactive or inconclusive.
SMILES,TDP1 cell CPT,S2 tox,ATXN2 expr inh,TGFb inhibitor,DT40 TDP1 no CPT,HepG2 tox
Cc1ccc(NC(=O)COC(=O)c2ccc(C)c(S(=O)(=O)N3CCOCC3)c2)cc1,n,n,n,n,n,n
COC(=O)C1=C(C)NC(C)=C(C(=O)OCCCN2CCC(c3ccccc3)(c3ccccc3)CC2)[C@H]1c1cccc([N+](=O)[O-])c1,11.9µM,x,x,x,11.9µM,x
Cc1ccccc1NC(=O)c1c(C)oc2ccc(O)c(CN(C)Cc3ccccc3)c12,8.2µM,x,x,u,6.51µM,n
O=C(c1ccco1)N(CCCN1CCOCC1)c1nc(-c2ccc(F)cc2)cs1,23µM,n,n,u,16µM,n
O=C(c1noc2c1CCCCC2)N1CCN(c2cccc(C(F)(F)F)c2)CC1,u,x,x,u,16.4µM,n
O=C(CSC1=NCCN1)NC(c1ccccc1)c1ccccc1,u,x,n,u,20.6µM,n
COc1ccc(-n2cc(C(=O)N(C)c3cc(C)ccc3OC)c3ccccc3c2=O)cc1,u,x,x,u,20.6µM,n
CCCOc1ccc(-c2nc(C#N)c(NCCCn3ccnc3)o2)cc1,u,n,n,n,18.4µM,n
O=C(Cc1c(F)cccc1Cl)NCc1cccnc1,n,n,n,n,n,n
CC(C)(C)n1ncc2c(=O)n(Cc3cc(C(F)(F)F)ccc3Cl)cnc21,x,x,x,n,x,n
O=C1NC(=O)C2(COC(c3ccccc3Cl)OC2)S1 (stereo not given),n,n,n,n,n,n
COCCC1CCCCN1C(=O)c1cc(COc2ccc(C)nc2)on1 (stereo not given),21µM,n,n,n,23µM,n
C[C@@H]1CN([C@@H](C)CO)C(=O)CCCn2nncc2CO[C@@H]1CN(C)C(=O)c1ccncc1,n,n,n,n,n,n
CCCN(CC(=O)Nc1ccccc1C)C(=O)/C=C/c1ccc(OC)c(OC)c1,n,n,x,n,n,n
CS(=O)(=O)N1CCN(/[N+]([O-])=N/Oc2ccc([N+](=O)[O-])cc2[N+](=O)[O-])CC1 (tested in a mixture with another compound),x,x,x,n,x,n
O=C(c1ccc(N2CCN(C(=O)c3cccc(F)c3)CC2)cc1)c1cccc(F)c1,16.4µM,n,u,u,u,n
COc1ccc(O)c(C(=O)c2cnc3c(c2)CN(C)C(=O)N3)c1,18µM,n,x,n,18µM,n
Cc1cc(C)cc(Nc2cc(C(=O)NCCCN(Cc3ccccc3)C(C)C)c3ccccc3n2)c1,3.26µM,12.6µM,14.1µM,n,3.26µM,n
O=C(O)c1cn(Cc2ccccc2)nc1-c1cccnc1,n,n,x,n,n,n
CCCCNC(=O)c1onc(CSc2ccc(F)c(F)c2)c1C(=O)NCCCC,16µM,n,n,u,u,n
Cc1ccc(C)c(SCC(=O)NCC(c2ccco2)N2CCCCC2)c1 (stereo not given),u,n,n,n,20.6µM,n
O=C(c1csc2c1CCCC2)N1CCN(c2cccc(C(F)(F)F)c2)CC1,u,n,n,n,14.6µM,n
O=C(Nc1ccc2nc(N3CCOCC3)sc2c1)c1cc2ccccc2o1,23.1µM,n,x,n,u,n
O=C(NC1CCCCCC1)c1ccc2c(c1)sc1nc(-c3ccc(F)cc3)cn12,u,x,x,n,6.51µM,n
COc1cc(-c2nnc(SCC(=O)N3CCCC3)o2)cc(OC)c1OC,n,n,n,n,n,n
SMILES,TDP1 cell CPT,S2 tox,ATXN2 expr inh,TGFb inhibitor,DT40 TDP1 no CPT,HepG2 tox
CC12CCC=CC1C(c1ccc3ccccc3c1Br)N(Cc1ccccc1)C2=O (stereo not given),x,x,x,u,x,n
CCOc1ccc(NC(=O)Cn2c(=O)cc(C)c3c(C)nn(-c4ccc(CC)cc4)c32)cc1,u,n,n,n,u,n
COCC(C)NS(=O)(=O)c1ccc(C(=O)NCCCn2ccc3ccccc32)cc1 (stereo not given),u,n,n,u,n,n
CC(Oc1ccccc1Cl)C(=O)N(Cc1cccs1)C1CCS(=O)(=O)C1 (stereo not given),n,x,n,n,u,n
CN(C)S(=O)(=O)c1cccc(N=c2scc(-c3ccc4c(c3)NC(=O)CO4)n2CC2CCCO2)c1 (stereo not given),6.51µM,u,u,n,7.31µM,n
Cc1ccc(C(=O)c2ccccc2C(=O)OCC(=O)N2CCCC2)cc1,n,n,n,n,n,n
Cc1c(Cl)cccc1NC(=O)N1CCC(CN2CCOCC2)CC1,n,x,x,n,n,n
Cc1ccc(CSc2nc3c([nH]c4ccccc43)c(=O)n2C)cc1,u,x,x,n,u,n
COc1cc(NC(=O)C2CCN(S(=O)(=O)c3c(C)noc3/C=C/c3c(C)cc(C)cc3C)CC2)cc(OC)c1,13µM,x,x,u,n,n
O=C(NNC(=S)NC(=O)c1cccnc1)c1ccc(Cl)cc1,23µM,n,n,n,15µM,n
COc1ccc(NC(=O)[C@@H]2O[C@H](CO)[C@H](O)[C@H](O)[C@H]2O)cc1F,n,n,n,n,n,n
O=C(CCc1ccccc1)NCc1nc2cccnc2n1Cc1ccc(F)cc1,n,x,x,n,u,n
O=C(Nc1ccc(F)cc1)c1cc(-c2ccncc2)nc2c(Cl)cccc12,u,n,n,n,u,n
Cc1cc(OCC(O)CN)ccc1Cl (stereo not given),n,n,n,n,n,n
O=C(c1ccc2c(c1)N(Cc1ccccc1F)C(=O)c1ccccc1S2(=O)=O)N1CCN(c2ccccc2F)CC1,u,n,n,n,u,n
O=C(NCCC1=CCCCC1)c1ccc(=O)oc1,u,n,n,n,n,n
COCCCNC(=O)C(C)N1c2cccc3cccc(c23)S1(=O)=O (stereo not given),20.6µM,n,n,n,20.6µM,n
Oc1c(C(Nc2cccc(C(F)(F)F)c2)c2ccncc2)ccc2cccnc12 (stereo not given),16µM,x,u,n,18µM,n
CCCc1cc(N2CCN(c3cc(Cl)ccc3C)CC2)n2cnnc2n1,13µM,n,n,n,5.17µM,n
O=C(Nc1ccccn1)C1CCN(c2ncnc3c2nc2n3CCCCC2)CC1,2.31µM,n,x,n,u,n
CCN(CC)c1ccc(Nc2nc(Cl)ncc2Br)cc1,n,n,n,n,n,n
Cc1ccc(C)c(Cn2c3ccccc3c3cnn(CC(=O)NC(C)c4ccccc4)c(=O)c32)c1 (stereo not given),2.91µM,n,n,n,2.31µM,n

# Screening results deposited in PubChem BioAssay by National Center for Advancing Translational Sciences (NCATS).
